Bioassay records from PubChem BioAssay.
GCN5L2 inh = GCN5L2 (KAT2A) acetyltransferase inhibition | GCN5L2 HAT assay, ThioGlo1 CoA-SH fluorescence | Potency, µM (series often up to 58.9 µM), hits mostly inhibitors | 0.21% of 390,000 active
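ThioGlo1-coupled HAT assay: 20nM GCN5L2, 70uM acetyl-CoA, 75uM H3(1-25) peptide, pH 7.5. Fluorescence read at 340/540nm at start and after 20 min at room temperature.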
RGS4 inhibitor = human RGS4 inhibition; P49798; Transcreener GDP fluorescence polarization, RGS4-accelerated GTP hydrolysis; Potency, µM (highest dose often 114 µM), actives largely listed as inhibitors; 0.039% of 390,000 active; note: nearly all actives have a fitted effect of over 75% in size
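MLSMR compounds (23 nl, pin-transferred) preincubated 10 min at room temperature with a 500nM (2x) first reagent, then RGS4 at 900nM (2x) plus Transcreener GDP mix added; fluorescence polarization (620/688 nm) read before and after 90 min at 30 °C.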
GLP-1R inv ag = inverse agonists of human GLP-1 receptor | P43220 | 1.6% of 410,000 active | AID 624417 | HEK293 GLP-1R CRE-luciferase, luminescence, 24 h; GLP-1R form is constitutively active | Potency, µM (series often up to 38.3 µM), hits mostly inhibitors; note: nearly all actives have a fitted effect of over 55% in size
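Seeding at 200 cells/uL, 12 h culture, 24 hr compound treatment, then luciferase reagent and a luminescence read; cells are HEK293 stably expressing a constitutively active GLP-1R plus cAMP-responsive luciferase.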
GLP1R cytotox = cytotoxic in the GLP-1 receptor inverse agonist counter-screen; HEK293 cAMP-luciferase reporter cells, luminescence, 24 h; Potency, µM (top dose mostly 38.3 µM), actives largely listed as inhibitors; 0.13% of 410,000 active;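 note: loss of luciferase light is scored as toxicity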
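MLSMR compounds, 24 hr on cells at 37 deg C/5% CO2; luminescence after luciferase reagent (12 min RT). Inhibition counted as the undesired cytotoxic outcome.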
GLP1R ag = GLP-1 receptor (human) agonism; P43220; HEK293 GLP-1R CRE-luciferase, luminescence, 4-6 h; cells express a hypersensitive GLP-1R form; Potency, µM (titrated, usually from 45.6 µM), actives largely listed as activators; 0.007% of 380,000 active; AID 624172
PTHR1 ag = activates the human parathyroid hormone receptor PTHR1 | Q03431 | HEK293 GP2 PTHR1 cells, GloSensor cAMP luminescence, 1 h | Potency, µM (series often up to 115 µM), usual class: activators | 0.075% of 410,000 active; note: nearly all actives have a fitted effect of over 55% in size
Target sequence (Q03431 whole entry, looked up): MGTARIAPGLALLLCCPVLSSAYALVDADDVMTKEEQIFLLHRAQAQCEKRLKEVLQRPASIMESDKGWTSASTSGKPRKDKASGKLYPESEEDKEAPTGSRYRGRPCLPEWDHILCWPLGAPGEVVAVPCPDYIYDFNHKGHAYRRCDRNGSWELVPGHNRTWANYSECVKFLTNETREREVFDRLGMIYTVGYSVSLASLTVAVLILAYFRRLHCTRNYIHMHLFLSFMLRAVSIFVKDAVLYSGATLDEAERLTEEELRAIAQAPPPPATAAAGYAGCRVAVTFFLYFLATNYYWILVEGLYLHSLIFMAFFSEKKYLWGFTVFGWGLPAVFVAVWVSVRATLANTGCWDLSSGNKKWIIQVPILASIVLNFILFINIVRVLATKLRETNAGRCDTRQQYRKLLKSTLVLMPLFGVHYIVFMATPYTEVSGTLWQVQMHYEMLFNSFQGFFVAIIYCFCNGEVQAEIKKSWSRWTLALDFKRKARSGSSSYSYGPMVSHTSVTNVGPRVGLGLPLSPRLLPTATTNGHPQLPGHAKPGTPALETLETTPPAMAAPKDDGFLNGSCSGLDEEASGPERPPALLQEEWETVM
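HEK-293-derived GP2 cells expressing PTHR1 and a GloSensor cAMP reporter, 3,000/well, plated overnight, given luciferin plus IBMX (each 0.5 mM as added) for 1 h at 37 °C, then compound for 1 h at 37 °C. Luminescence was read after 15 min at room temperature.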
A number is an active result; - = inactive; ? = inconclusive; . = not tested or not shown; [ ] = dose if it differs, or a comment. Most compounds without a hit are left out; they make up all but 1.8% or so of the library. Calls come from the whole dose curve; as a rule, active = well fitted curve in the direction sought with a large enough effect; inconclusive = small, poorly fitted or top-dose-only effect, or another doubt; inactive = no such curve, though single readings can be large; an effect the other way counts as inactive or inconclusive.

SMILES	GCN5L2 inh	RGS4 inhibitor	GLP-1R inv ag	GLP1R cytotox	GLP1R ag	PTHR1 ag
N=C1S/C(=C\c2ccco2)C(=O)N1c1ccc2c(c1)OCO2	-	-	-	-	-	-
CSc1cccc(NC(=S)N(CCCN2CCCC2)Cc2cccn2Cc2ccc(Cl)cc2)c1	-	-	3.5µM	11µM	-	-
CCCCCCCCN1C(=O)[C@H](CC(=O)NCc2ccc(C)o2)C[C@@]2(C(=O)OC)CC(C)(C)CC=C12	.	.	?	-	.	-
O=C(O)C[CH2][Ge](=[O])[O][Ge](=[O])[CH2]CC(=O)O	-	.	.	.	-	.
O=C(CNC(=O)c1sc2ccccc2c1Cl)Nc1ccccc1F	?	-	-	-	-	-
Cc1cccc(C)c1OC(=O)CCN1C(=O)C2C3C=CC(C4CC34)C2C1=O (stereo not given)	-	-	7.08µM	-	-	-
O=C(NCCn1cc(SCc2ccc(C(F)(F)F)cc2)c2ccccc21)c1ccccc1F	-	-	?	-	-	-
Cc1csc(=O)n1CCC(=O)OCC(=O)c1c(N)n(CC(C)C)c(=O)n(C)c1=O	-	-	-	-	-	-
O=C1CC(c2ccc(Cl)cc2)Oc2ccc(Cl)cc21 (stereo not given)	.	-	?	-	-	-
Clc1ccccc1-c1nc(Nc2ccccc2)nc2ccc(Br)cc12	-	-	10µM	-	.	-
O=C(NCc1ccccc1)C(c1ccccc1)N(Cc1ccc2c(c1)OCO2)C(=O)Cc1cccs1 (stereo not given)	-	-	7.9µM	-	-	-
CC(C)c1cn(C2OC(COC(=O)c3ccccc3)C(OC(=O)c3ccccc3)C2OC(=O)c2ccccc2)c(=O)[nH]c1=O (stereo not given)	.	-	.	.	-	-
Cc1cc(N2CCN(Cc3nc(-c4ccc(Cl)cc4)oc3C)CC2)cc(C)n1	-	-	1µM	?	-	-
CCOC(=O)c1cc(-c2ccc(F)cc2)n(CCC(=O)NCc2ccccc2OC)c1C	-	-	?	-	.	-
CCC1CCCCN1CCCNC(=O)C(C)n1nc(C)c2sc3ccccc3c2c1=O (stereo not given)	-	-	7.94µM	?	-	-
CC(Nc1nc(-c2ccc(F)cc2)cs1)c1nc2cc(C(F)(F)F)ccc2n1CCOCCO (stereo not given)	.	-	-	-	-	-
O=C(N1CCN=C1SCc1cccnc1)C12CC3CC(CC(C3)C1)C2	-	-	3.5µM	-	-	-
CCOC(=O)c1c(-c2ccc(C)cc2)csc1NC(=O)c1cc(=O)c2cc(C)ccc2o1	?	?	-	-	.	4µM
Cc1ccc(-n2c(-c3ccc(Br)cc3)nc3c(cnn3-c3ccccc3)c2=O)cc1	-	-	-	-	.	-
CC1CCCCC1NCC(=O)Nc1ccccc1-c1ccccc1 (stereo not given)	-	-[11.4 µM]	4.47µM	-	-	-
CCn1c(O)c(N=NC(=S)NCC2CCCO2)c2ccccc21 (stereo not given)	-	-	2.82µM	?	-	-
O=c1c2ccccc2sn1-c1ccc(F)cc1	2µM	-	-	-	-	-
Cc1ccc(C)c(N(C(=O)c2nsc(Cl)c2Cl)C(C(=O)NC2CCCC2)c2ccc(O)cc2)c1 (stereo not given)	-	-	5.6µM	-	-	-
CC1CCN(C(=O)c2cc3c(ccc4ccccc43)o2)CC1	-	-	10µM	-	-	-
Cc1cc(C)c2nc(N(CCCN(C)C)C(=O)c3ccc(S(=O)(=O)N4CC(C)OC(C)C4)cc3)sc2c1 (stereo not given)	-	-	10µM	-	-	-
SMILES	GCN5L2 inh	RGS4 inhibitor	GLP-1R inv ag	GLP1R cytotox	GLP1R ag	PTHR1 ag
COc1ccc(CNC(=S)NC(C)CCc2ccccc2)cc1 (stereo not given)	-	-	10µM	?	-	-
Cc1cc(OCCN2CCC(Cc3ccccc3)CC2)ccc1[N+](=O)[O-]	-	-	11.2µM	?	-	-
C=CCNC(=S)NN(c1ccccc1)c1ccccc1	-	-	-	?	-	-
O=C(c1cc(F)c(F)cc1Cl)N1CCN(S(=O)(=O)c2cccs2)CC1	?	-	-	-	-	-
COc1ccc(N(C)S(=O)(=O)c2cccc(C(=O)N3CCN(Cc4ccc5c(c4)OCO5)CC3)c2)cc1	-	?	?	-	-	-
CCCOC(=O)c1ccc(Oc2c(-c3ccc(OC)cc3O)n[nH]c2C)cc1	-	-	8.91µM	?	-	-
CC(=O)/C=N/Nc1ccccc1	-	-	-	-	-	-
Cc1[nH][nH]c(=O)c1C(c1c(C)[nH][nH]c1=O)c1cn(Cc2ccc(F)cc2)c2ccccc12	-	-	2µM	?	-	-
OC[C@@H]1CN(Cc2ccc(Cl)cc2)C[C@H](n2cnc3c(NCc4ccc(F)cc4)ncnc32)O1	.	.	?	-	-	-
Cc1cccc(OCc2nc(-c3ccccn3)n[nH]2)c1	.	-	?	?	-	-
Cc1sc2nc(CN3CCOCC3)[nH]c(=O)c2c1-c1ccccc1	-	-	-	-	-	-
CCN(CC)CCCn1c2c(c(SCC(=O)Nc3ccc(OC(F)(F)F)cc3)nc1=O)CCC2	-	-	3.55µM	-	-	-
O=C(c1ccccc1)c1c[nH]c(C(=O)NNc2ccccc2)c1	-	-	2.51µM	-	-	-
COc1cccc(C(=O)NCCSc2ccc(F)cc2)c1	-	?	-[7.66 µM]	-[7.66 µM]	-	-
COc1cccc(CN(C)CC(O)COc2cc(Cl)ccc2Cl)c1 (stereo not given)	-	-	10µM	-	-	-
COc1ccc(C)cc1NC(=O)C1CCN(C(=O)c2ccc(C(C)(C)C)cc2)CC1	-	-	8.9µM	-	-	-
CCNC(=O)Cc1ccc(NC(=O)N2CCCCc3ccccc32)cc1	-	-	?	-	.	-
